Source: PubChem (National Center for Advancing Translational Sciences (NCATS))
The list is not random: actives were taken first. Their share in the collection is about 3%.
A549 tox-1 = Nrf2 qHTS screen for inhibitors: counterscreen for cytotoxicity. hit rate 0.16% among 390,000. A549 ARE-Fluc cells, CellTiter-Fluor viability, 18-24 h. AID 504648, 2011. Potency, µM (highest dose often 46 µM), without a hit: top-dose activity change, negative = cytotoxicity, most hits filed as inhibitors; note: % is set by controls: 0 for no effect and ±100 for the full control effect
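Cytotoxicity counterscreen: CellTiter-Fluor fluorescence was measured in A549 ARE_Fluc cells after 18-24 h of compound exposure in a concentration series. The subsequent BugLite luminescent read reports ARE-luciferase activity.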
rTrxR1 inhibitor = qHTS Assay for Inhibitors of Mammalian Selenoprotein Thioredoxin Reductase 1 (TrxR1): qHTS | Thioredoxin reductase 1, cytoplasmic (Rattus norvegicus), O89049 | recombinant rTrxR1, NADPH fluorescence consumption, selenite substrate | Potency, µM (titrated, usually from 114 µM), for inactives: at the highest dose activity change, negative = inhibition, usual class: inhibitors | hit rate 1% among 390,000 | AID 588453, 2011; note: % is set by controls: 0 for no effect and ±100 for the full control effect; nearly all actives have a fitted effect of over 65% in size
Target sequence (O89049 whole entry, looked up): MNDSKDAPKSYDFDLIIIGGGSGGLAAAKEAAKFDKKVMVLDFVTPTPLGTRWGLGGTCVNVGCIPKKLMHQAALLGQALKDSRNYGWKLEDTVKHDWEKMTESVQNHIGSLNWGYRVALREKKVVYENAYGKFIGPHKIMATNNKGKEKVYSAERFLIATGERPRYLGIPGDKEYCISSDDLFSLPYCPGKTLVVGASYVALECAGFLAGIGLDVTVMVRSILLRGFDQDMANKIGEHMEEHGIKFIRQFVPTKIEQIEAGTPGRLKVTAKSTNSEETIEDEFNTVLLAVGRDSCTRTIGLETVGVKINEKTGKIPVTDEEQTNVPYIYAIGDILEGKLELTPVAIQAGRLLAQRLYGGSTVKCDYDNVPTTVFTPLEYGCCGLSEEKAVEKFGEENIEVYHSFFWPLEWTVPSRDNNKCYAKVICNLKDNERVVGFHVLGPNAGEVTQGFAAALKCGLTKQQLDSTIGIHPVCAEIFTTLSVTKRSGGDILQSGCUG
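Rat TrxR1 (90 nM in the dispensed reagent) was pre-reduced with 400 uM NADPH for 5 min at room temperature, then incubated with compound for 15 min. After 400 uM selenite was added, NADPH fluorescence (Ex 340/Em 450 nm) was followed for 8 min.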
GALK inh = qHTS Assay for Inhibitors of Human Galactokinase (GALK). Purified GALK, Kinase-Glo residual ATP luminescence. Potency, µM (highest dose often 57.5 µM), without a hit: at the top dose activity change, negative = inhibition, hits mostly inhibitors. hit rate 0.007% among 270,000. AID 1868, 2009; note: % is set by controls: 0 for no effect and ±100 for the full control effect
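GALK at 5 nM final was combined with compound, 35 uM ATP and 100 uM galactose in HEPES pH8.0 with MgCl2 and DTT. The reaction ran one hour at room temperature before luminescent ATP detection.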
Nrf2 activator = qHTS of Nrf2 Activators; AREc32 ARE-luciferase reporter (MCF7-derived line), luminescence, 24 h; hit rate 0.31% among 410,000; Potency, µM (titrated, usually from 46.1 µM), for inactives: at the top dose activation, actives largely listed as activators; note: % of control where 0% means no effect; nearly all actives have a fitted effect of over 65% in size
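AREc32_Fluc, 1000 cells/well, OPTI-MEM + 5% FBS, o/n 37 deg C 5% CO2; 23 nL cpd by pin tool, 24 hr; Steady-Glo 30 min RT, luminescence.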
TrxR1 substrate = qHTS Assay for Substrates of Mammalian Selenoprotein Thioredoxin Reductase 1 (TrxR1): qHTS. Thioredoxin reductase 1, cytoplasmic (Rattus norvegicus), O89049. purified TrxR1 substrate turnover, NADPH consumption readout. Potency, µM (doses to about 114 µM), for inactives: at the top dose activity change, negative = substrate turnover. hit rate 0.01% among 390,000; note: % is set by controls: 0 for no effect and ±100 for the full control effect; nearly all actives have a fitted effect of over 50% in size
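Rat TrxR1, dispensed at 90 nM, was prereduced with 400 uM NADPH (final) for 5 min at ~22 deg C, then incubated with compound 15 min before 400 uM selenite. A first-read NADPH fluorescence drop versus no-compound background flagged substrates.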
Nrf2 inh = Nrf2 qHTS screen for inhibitors. A549 ARE-Fluc reporter, luciferase luminescence, 18-24 h. Potency, µM (titrated, usually from 46 µM), for inactives: at the top dose activity change, negative = inhibition, usual class: inhibitors. hit rate 2.1% among 360,000. AID 504444, 2011; note: % is set by controls: 0 for no effect and ±100 for the full control effect; nearly all actives have a fitted effect of over 60% in size
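In this cell-based qHTS, ARE-driven firefly luciferase in A549 cells reports Nrf2 activity; the luminescent signal after BugLite lysis is the measured value, with a prior CellTiter-Fluor read for cell health.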
FLuc enzyme inh = Nrf2 qHTS screen for inhibitors: Purified Fluc Biochemical Counterscreen for Hit Validation | shares compounds with Nrf2 inh | purified firefly luciferase, luminescence inhibition | Potency, µM (highest dose often 57.5 µM), for the others: top-dose activity change, negative = inhibition, hits mostly inhibitors | hit rate 4% among 1,400; note: % is set by controls: 0 for no effect and ±100 for the full control effect; nearly all actives have a fitted effect of over 65% in size
A549 tox-2 = Nrf2 qHTS screen for inhibitors: A549 ARE-Fluc Cytotoxicity Counterscreen for Hit Validation; shares compounds with Nrf2 inh; Potency, µM (series often up to 46.1 µM), for the others: top-dose activity change, negative = cytotoxicity, most hits filed as inhibitors; hit rate 2% among 1,400; A549 ARE-Fluc cells, cytotoxicity counterscreen; AID 720523, 2013;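 note: cells exposed to compounds for 18 to 24 hours; % is set by controls: 0 for no effect and ±100 for the full control effect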
Nrf2 ARE inh = Nrf2 qHTS screen for inhibitors: Nrf2 A549 ARE-Fluc Confirmation Assay for Hit Validation | AID 720524, 2013 | shares compounds with Nrf2 inh | A549 ARE-firefly luciferase reporter, luminescence | Potency, µM (series often up to 46.1 µM), without a hit: top-dose activity change, negative = inhibition, actives largely listed as inhibitors | hit rate 74% among 1,400; note: % is set by controls: 0 for no effect and ±100 for the full control effect; nearly all actives have a fitted effect of over 65% in size
Starred values were filed as active, the others as inactive; ? = inconclusive; · = not tested or not shown; [ ] = remark or other dose. Calls come from the whole dose curve; as a rule, active = well fitted curve in the direction sought with a large enough effect; inconclusive = small, poorly fitted or top-dose-only effect, or another doubt; inactive = no such curve, though single readings can be large; an effect the other way counts as inactive or inconclusive. Potency is the fitted concentration of half-maximal effect.

SMILES	A549 tox-1	rTrxR1 inhibitor	GALK inh	Nrf2 activator	TrxR1 substrate	Nrf2 inh	FLuc enzyme inh	A549 tox-2	Nrf2 ARE inh
CCOC(=O)N1CCN(C(=O)c2ccc(Cn3c(=S)[nH]c4ccc(Br)cc4c3=O)cc2)CC1	?	4%	6%	0%	-6%	4.1µM*	-18%	?	8.2µM*
CN1CCc2c(OCC(=O)N3CCCc4ccccc43)cccc2C1=O	?	-1%[57.1 µM]	10%	3%	6%	9.2µM*	3%	1%	?
Cc1ccc(-c2c3c(nc4sc(C(N)=O)c(N)c24)CCCC3)o1	?	-31%	·	2%	-8%	-17%	·	·	·
S=C(NCc1ccco1)N1CCN(c2nc(-c3ccccc3)cs2)CC1	4%	21%[57.1 µM]	8%	4%	5%[57.1 µM]	?	·	·	·
Cc1cc(C)c(NS(=O)(=O)c2ccc(-c3cnc(C4CC4)o3)cc2)c(C)c1	-17%	6%[57.1 µM]	·	0%	-4%[57.1 µM]	·	·	·	·
O=C1NC(c2ccc(Br)cc2)Nc2sc3c(c21)CCC3 (configuration not stated)	-1%	?	-2%	5%	5%	19%	·	·	·
N=c1ccn2c(n1)OC1C(O)[C@@H](CO)O[C@H]12 (some centres not stated)	2%	10%	·	·	9%[0.457 µM]	0.16µM*	-2%	-1%	·
O=C(O)CCSc1nnc(-c2ccc(Cl)cc2Cl)o1	-4%	10%	·	-4%	4%[11.4 µM]	0.058µM*	3µM*	0%	0.18µM*
CCOC(=O)c1ccc(NC(=O)Nc2cc3c(cc2N2CCCC2)n(C)c(=O)n3C)cc1	-1%	-5%	·	7%	-3%	?	·	·	·
CCCCCCCCNc1ncnc2ccccc12	?	?	0%	4%	-17%[57.1 µM]	5.8µM*	-1%	-2%	7.3µM*
Nc1c(N(CCC2=CCCCC2)C(=O)Cc2ccc(F)cc2)c(=O)[nH]c(=O)n1Cc1ccccc1	-11%	19%	·	3%	8%	?	·	·	·
CC(C)Cn1c(N)c(C(=O)COC(=O)c2cccn2C)c(=O)n(C)c1=O	14%	-10%	·	-1%	-9%	23µM*	·	·	·
COc1cc(Cl)c(NS(=O)(=O)c2ccc3c(c2)CC(C)N3C(=O)C2CCC2)c(OC)c1 (configuration not stated)	-22%	5%	·	-1%	-4%	9.2µM*	0%	-11%	8.2µM*
COc1ccc2c(Sc3ccccc3)c(C(=O)NCc3cccc(OC)c3OC)[nH]c2c1	-3%	3%	·	3%	-5%	9.2µM*	-9%	-8%	-1%
O=C(Nc1ccc(Br)cc1)c1cccc(S(=O)(=O)Nc2cnc3ccccc3c2)c1	?	-11%[57.1 µM]	·	10%	-1%[57.1 µM]	2.9µM*	?	-14%	18µM*
Cc1ccc(CNC(=O)CCCCCn2c(=O)[nH]c3ccccc3c2=O)cc1	-3%	6%[57.1 µM]	·	5%	2%[57.1 µM]	·	·	·	·
CCc1ccc(NC(=O)CC(c2ccc(C)cc2)N2Cc3ccccc3C2=O)cc1 (configuration not stated)	2%	18%	·	0%	1%	?	·	·	·
Clc1cccc(Cl)c1/C=N\Nc1nccs1	1%	8%	-1%	10µM*	1%	11%	·	·	·
CN(C)/[N+]([O-])=N/Oc1ccc([N+](=O)[O-])cc1C(F)(F)F	·	17%	·	·	4%[0.457 µM]	·	·	·	·
O=C(Cn1ncc(Cl)c(Cl)c1=O)N1CCN(Cc2ccccc2)CC1	?	?	11%	?	2%	?	·	·	·
COc1ccc(CCNc2ncnc3sccc23)cc1OC	-6%	11%[57.1 µM]	1%	1%	-7%	0.58µM*	-20%	1%	0.52µM*
COC(=O)c1sc2cccc(F)c2c1S(=O)(=O)Nc1cc(OC)cc(OC)c1	10%	8%[57.1 µM]	·	?	1%[57.1 µM]	17%	·	·	·
COc1ccc(CC(=O)Nc2nnc(C(C)(C)C)s2)cc1OC	-24%	10%	-3%	6%	3%	9.2µM*	-1%	-3%	3%
CCOC(=O)c1cccc(NC(=O)CSc2nc3ccccc3c(=O)n2CC)c1	-3%	0%	3%	0%	5%	?	·	·	·
CCOc1cc(/C=C(\C#N)C(=O)Nc2ccccc2C(=O)O)ccc1OC(=O)c1ccc(C)cc1	-2%	-5%	-17%	5%	-5%	2.1µM*	?	-1%	4.6µM*
SMILES	A549 tox-1	rTrxR1 inhibitor	GALK inh	Nrf2 activator	TrxR1 substrate	Nrf2 inh	FLuc enzyme inh	A549 tox-2	Nrf2 ARE inh
CN(c1ccccc1)S(=O)(=O)c1ccc(C(=O)Nc2nnc(C3CC3)o2)cc1	?	6%	6%	-1%	-1%	23%	·	·	·
CCCn1nc(NC(=O)c2cccs2)c2cc3ccc(C)cc3nc21	?	6%	-3%	6%	32%	?	·	·	·
COc1ccc(-c2csc(NC(=O)c3ccccc3NS(=O)(=O)c3ccc(F)c(F)c3)n2)cc1	?	-6%	?	14%	-5%	2.9µM*	?	?	4.1µM*
O=[N+]([O-])c1ccc2ncnc(N3CCN(Cc4ccc5c(c4)OCO5)CC3)c2c1	-20%	4%	0%	-1%	0%	8.2µM*	-2%	-11%	16µM*
CCCc1cc(=O)[nH]c(SCc2nc(-c3ccc(OCC)cc3)no2)n1	1%	9%[57.1 µM]	·	0%	-4%[57.1 µM]	·	·	·	·
CCCS(=O)(=O)N1CC(=O)N(c2cc(C)ccc2C)C(C)(C(=O)NC2CCCCCC2)C1 (configuration not stated)	13%	11%	·	0%	-3%	?	·	·	·
CC(C)(C)c1cc(CCC(=O)NNC(=S)NC(=O)c2ccccc2)cc(C(C)(C)C)c1O	?	?	0%	-1%	-2%	2.9µM*	1%	-9%	15µM*
